HT1080-NT tox = kills 2HG-producing HT-1080-NT fibrosarcoma cells | HT-1080-NT fibrosarcoma viability, CellTiter-Glo ATP luminescence, 48 h | Potency, µM (highest dose often 46.1 µM), without a hit: at the highest dose activity, negative = less viability, hits mostly cytotoxic | actives 1.6% (n = 360,000);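 note: NT is the 2HG producing partner of a matched IDH1 knockdown line; potency is the fitted concentration of half-maximal effect; 0% = DMSO-treated cells and -100% = media-only wells without cells; nearly all actives have a fitted effect of over 55% in size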
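Read-out is CellTiter-Glo luminescence after 10 minutes at room temperature, following 48 hours' compound treatment of HT-1080-NT cells (750 cells/well, RPMI, 5% FBS, 37 degrees C).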
DT40 TDP1 no CPT = qHTS for Inhibitors of human tyrosyl-DNA phosphodiesterase 1 (TDP1): qHTS in cells in absence of CPT. DT40 Tdp1-/- hTDP1 cells, no CPT, ATP luminescence, 48 h. Potency, µM (top dose mostly 46.2 µM), for inactives: at the highest dose activity change, negative = growth inhibition, usual class: inhibitors. actives 15% (n = 420,000). AID 686978, 2013; note: potency is the fitted concentration of half-maximal effect; nearly all actives have a fitted effect of over 55% in size
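A cellular qHTS used chicken DT40 cells lacking endogenous Tdp1 but carrying stably transfected human TDP1. Compounds were applied without camptothecin, and cell growth kinetics were judged by ATP-dependent luminescence after ≥48 hr.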
DT40 TDP1 CPT = DT40-hTDP1 cell growth loss with CPT; chicken DT40 Tdp1-/-;hTDP1 cells + 20 nM CPT, ATP luminescence, 48 h; Potency, µM (doses to about 46.2 µM), for inactives: at the highest dose activity change, negative = growth inhibition, hits mostly inhibitors; actives 12% (n = 420,000); AID 686979; note: potency is the fitted concentration of half-maximal effect; nearly all actives have a fitted effect of over 55% in size
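Chicken DT40 Tdp1-/- cells stably complemented with human TDP1 were seeded at 400 cells/well in medium containing 20 nM camptothecin, exposed to pin-transferred compounds, and grown at 37 °C for at least 48 hr. Viability was read as ATP luminescence.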
uPA surface inh = inhibitors of cell surface uPA generation; cell surface uPA generation assay, qHTS; Potency, µM (doses to about 38.3 µM), for inactives: at the highest dose activity change, negative = inhibition, actives largely listed as inhibitors; actives 0.31% (n = 330,000); AID 540303; active = well fitted inhibition curve with a large enough effect; inconclusive = small, poorly fitted or top-dose-only effect; inactive = no such curve, though single readings can be large or run the other way; tested in mouse RAW 264.7 cells; note: potency is the fitted concentration of half-maximal effect; nearly all actives have a fitted effect of over 55% in size
HT1080 IDH1KD tx = HT-1080 IDH1 knockdown cell toxicity (counter line). HT-1080 IDH1 knockdown viability, ATP luminescence, 48 h. Potency, µM (top dose mostly 46.1 µM), for the others: top-dose activity, negative = toxicity, usual class: cytotoxic. actives 2% (n = 360,000);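 note: potency is the fitted concentration of half-maximal effect; 0% = DMSO wells and -100% = cell-free medium wells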
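HT-1080-IDH1KD cells (IDH1 knocked down), 750/well in RPMI with 5% FBS, treated with compound 48 h at 37 degrees C. Viability by CellTiter-Glo luminescence, normalised to DMSO and no-cell wells; concentration-response curves classed.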
IL-1B inflam inh = blocks inflammasome-driven IL-1 beta release | actives 4.7% (n = 360,000) | THP-1 LPS/ATP IL-1B secretion, AlphaLISA, 16 h; active compounds read low | activity change, % at 57.5 µM | AID 743279; in the data active = activity change below about -50%; inconclusive = mostly about -30% to -49%
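THP-1 cells pretreated 1 hr with compounds (up to 57.5 uM final), then stimulated with LPS (250 ng/mL final) plus ATP (1.25 mM final); secreted IL-1B measured by AlphaLISA after 16 hr, decreased signal indicating inhibition.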
* hit, by the source's call; ? = inconclusive; / = no result shown. Shown are actives, neighbours in structure and some others; about 19% of the full set was active somewhere. Unless noted, calls come from the whole dose curve; as a rule, active = well fitted curve in the direction sought with a large enough effect; inconclusive = small, poorly fitted or top-dose-only effect, or another doubt; inactive = no such curve, though single readings can be large; an effect the other way counts as inactive or inconclusive. Unless noted, % is set by controls: 0 for no effect and ±100 for the full control effect.

SMILES	HT1080-NT tox	DT40 TDP1 no CPT	DT40 TDP1 CPT	uPA surface inh	HT1080 IDH1KD tx	IL-1B inflam inh
O=c1[nH]c2c(c(=O)[nH]1)CCCCCC2	15%	-2%	9%	5%	22%	4
CCOc1ccc(NC(=O)c2cccc3ccccc23)cc1	-4%	8.2µM*	12µM*	?	-20%	-2
Cc1ccc(Cl)cc1N1CCN(C(=O)C2CCN(S(=O)(=O)c3cccnc3)CC2)CC1	?	4.6µM*	2.9µM*	-12%	?	0
CC1(C)CC(=O)C2=C(C1)Oc1ncn(Cc3ccco3)c(=N)c1C2c1ccccc1 (configuration not stated)	-15%	-23%	-19%	14%	-18%	-20
CC(NCc1ccc([N+](=O)[O-])cc1)C1COc2ccccc2O1 (configuration not stated)	-4%	21µM*	-1%	1%	-2%	-13
Cc1ccc(NC(=O)c2ccc3nc[nH]c3c2)nc1	-14%	18µM*	23µM*	-13%	?	8
CCCCN(CCC(=O)O)c1ccc(/C=C/c2ccnc3ccccc23)cc1	/	16µM*	5.6µM*	/	/	/
CCCC(=O)N1N=C(c2ccccc2)CC1c1cn(C)c2ccccc12 (configuration not stated)	5%	?	?	14%	1%	-56*
O=C(Nc1ccc(Cl)cc1C(=O)Nc1ccccn1)c1ccco1	2%	?	-22%	-3%	-23%	-52*
COc1ccccc1[C@H]1C(c2ccc(F)cc2)=NN(c2ccccc2)[C@@H]1CO	-19%	?	18µM*	-16%	?	-13
c1ccc(CCCCN2CCN=C2Nc2ccccc2)cc1	-5%	16µM*	?	-20%	-10%	-4
CN(C)c1ccc(-c2csc(C(O)c3cccc(Cl)c3)n2)cc1 (configuration not stated)	-26%	21µM*	21µM*	/	?	-7
O=C(CSc1nnc(-c2cccs2)n1Cc1ccccc1)NCc1ccc2c(c1)OCO2	-2%	?	23µM*	3%	-4%	-61*
O=C(N/N=C/c1ccc(N2CCOCC2)cc1)c1ccncc1	1%	-23%	-21%	-4%	1%	3
CCN(CC)C(=O)c1sc(NC(=O)c2cc(-c3ccc(C)s3)nc3ccccc23)c(C(=O)OC)c1C	6%	23µM*	?	-1%	3%	-3
Cc1ccc(-c2nc3cc(C)c(Br)c(C)n3c2Cc2cccc(F)c2)cc1	?	10µM*	7.3µM*	/	?	0
Cc1cccc(C)c1NC(=O)CN(C)C(=O)c1ccccc1OCc1ccc(F)cc1	9%	-21%	-12%	-3%	0%	1
CN1CCN(C2(CNC(=O)c3ccc([N+](=O)[O-])cc3)CCCCC2)CC1	/	-1%	-7%	/	/	/
CCN(CC)S(=O)(=O)c1ccc2c(c1)c(=O)c(C(=O)NCCc1ccccc1)cn2C	11%	?	?	-2%	2%	-26
CCCCC(=O)Nc1ccc(C(=O)c2ccccc2)cc1	4%	?	-19%	4%	-12%	-60*
COc1ccc(-c2cc(C(=O)Nc3sc4c(c3C#N)CCCC4)no2)cc1OC	/	-8%	0%	/	/	/
CCSc1ncc(Cl)c(C(=O)Nc2nc3ccc(S(C)(=O)=O)cc3s2)n1	/	-5%	-16%	/	/	/
O=C1CC(NNC(=O)c2cccc(F)c2)C(=O)N1 (configuration not stated)	8%	2%	0%	6%	11%	21
COc1ccccc1C(=O)NC(=O)COC(=O)CNC(=O)c1ccccc1F	1%	3%	-2%	2%	9%	-10
COc1ccc(NC(=O)C2(C)CCN2Cc2ccc(SC)cc2)cc1OC (configuration not stated)	-12%	?	16µM*	/	-8%	-18
SMILES	HT1080-NT tox	DT40 TDP1 no CPT	DT40 TDP1 CPT	uPA surface inh	HT1080 IDH1KD tx	IL-1B inflam inh
Cc1ccc(C)c(NC(=S)NCCc2ccc(F)cc2)c1	-2%	?	?	-8%	-1%	-67*
CN(Cc1ccccc1)c1nc2c(S(=O)(=O)c3ccccc3)nnn2c2ccsc12	/	-22%	1%	/	/	/
COc1ccc(N2CCN(C(=O)c3cc4c(-c5ccc(Cl)cc5)nn(C)c4s3)CC2)cc1	-5%	16µM*	?	5%	5%	5
COc1ccccc1C(=O)Nc1sc(Nc2ccccc2)nc1C(N)=O	/	6.5µM*	12µM*	/	/	/
CCOCC(O)COc1ccc(NC(=O)CC[S+](C)C)cc1 (configuration not stated)	/	-2%	-2%	/	/	/
CCOC(=O)[C@]12CCCC=C1N(CCC1=CCCCC1)C(=O)[C@H](CC(=O)NCC1CCCCC1)C2	?	?	?	/	23µM*	?
Cc1ccc(N=C2C(=O)Nc3c(C)cccc32)cc1	3%	-22%	-5%	12%	5%	24
CCOC(=O)N1CCN(C(=O)c2cnn3c(C(F)F)cc(-c4ccc(C)cc4)nc23)CC1	1%	?	?	-7%	4%	-25
CSc1nc(N)nc2c1ncn2CC(=O)NCCCc1ccccc1	-7%	15µM*	?	-15%	-2%	27
Cc1oc(-c2nc3ccccc3n2C)cc1C(=O)c1ccccc1	?	21µM*	16µM*	-6%	?	2
COCCNC(=O)C(c1ccncc1)N(Cc1ccccc1)C(=O)Cn1nnc2ccccc21 (configuration not stated)	17%	-2%	2%	0%	0%	-13
COc1cccc(CNc2nc3cc(-c4ccsc4)sc3c(=O)n2C)c1OC	?	?	?	/	?	6
COc1ccc(C(C)(O)c2nc(-c3cccc(NC(C)=O)c3)cs2)cc1 (configuration not stated)	5%	?	-72%	/	7%	29
COc1cccc(-c2cncnc2NCCN2CCOCC2)c1	/	2.9µM*	0.82µM*	/	/	/

Source: PubChem
